From publication PMC11006913
Substitutions are numbered along the chain they refer to.

What was measured:
Assay in all cases: PBM; 200 nM protein, PBS
Conditions in all cases: dsDNA, one strand shown
HOXB4 [1] = molecular target: HOXB4 (Homo sapiens, UniProt P17483 148-234)
VENTX [2] = molecular target: T1, VENTX (Homo sapiens, UniProt O95231 78-163, R121Q)
T1 sequence: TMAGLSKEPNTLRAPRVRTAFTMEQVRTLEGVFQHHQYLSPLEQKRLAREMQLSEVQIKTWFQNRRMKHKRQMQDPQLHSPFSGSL

HOXA4 [3] = molecular target: HOXA4 (Homo sapiens, UniProt Q00056 201-287, W262R)
HOXA4 (Homo sapiens, UniProt Q00056 201-287, W262R), sequence (Q00056 201-287 W262R): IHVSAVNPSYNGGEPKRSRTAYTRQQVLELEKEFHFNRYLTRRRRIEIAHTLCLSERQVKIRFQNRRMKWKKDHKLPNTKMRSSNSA

HOXA7 [4] = molecular target: HOXA7 (Homo sapiens, UniProt P31268 116-202)
HOXA7 (Homo sapiens, UniProt P31268 116-202), sequence (P31268 116-202): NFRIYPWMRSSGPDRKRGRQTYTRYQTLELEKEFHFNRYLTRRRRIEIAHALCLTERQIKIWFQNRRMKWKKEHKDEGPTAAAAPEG

PRRX1 [5] = molecular target: PRRX1 (Homo sapiens, UniProt P54821 80-166, F113S)
PRRX1 (Homo sapiens, UniProt P54821 80-166, F113S), sequence (P54821 80-166 F113S): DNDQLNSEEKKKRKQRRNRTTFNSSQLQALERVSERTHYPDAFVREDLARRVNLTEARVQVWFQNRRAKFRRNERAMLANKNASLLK

VENTX [6] = molecular target: T2, VENTX (Homo sapiens, UniProt O95231 78-163, Y115F)
T2 sequence: T1 sequence with Y38F, Q44R

HOXB6 [7] = molecular target: HOXB6 (Homo sapiens, UniProt P17509 132-218, K202E)
HOXB6 (Homo sapiens, UniProt P17509 132-218, K202E), sequence (P17509 132-218 K202E): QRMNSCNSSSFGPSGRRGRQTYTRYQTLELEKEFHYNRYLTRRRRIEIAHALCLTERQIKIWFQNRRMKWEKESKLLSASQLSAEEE

HOXA2 [8] = molecular target: HOXA2 (Homo sapiens, UniProt O43364 129-215, R185T)
HOXA2 (Homo sapiens, UniProt O43364 129-215, R185T), sequence (O43364 129-215 R185T): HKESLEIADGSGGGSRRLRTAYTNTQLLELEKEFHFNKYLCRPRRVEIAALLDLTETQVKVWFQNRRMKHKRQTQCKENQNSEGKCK

HOXA4 [9] = molecular target: HOXA4 (Homo sapiens, UniProt Q00056 201-287, R217L)
HOXA4 (Homo sapiens, UniProt Q00056 201-287, R217L), sequence (Q00056 201-287 R217L): as the sequence (Q00056 201-287 W262R) above, with R17L, R62W counted along it

HOXB4 [10] = molecular target: HOXB4 (Homo sapiens, UniProt P17483 148-234, V174I)
HOXB4 (Homo sapiens, UniProt P17483 148-234, V174I), sequence (P17483 148-234 V174I): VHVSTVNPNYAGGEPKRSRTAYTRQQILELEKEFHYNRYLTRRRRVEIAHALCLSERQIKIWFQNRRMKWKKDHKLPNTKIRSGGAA

HOXA2 [11] = molecular target: HOXA2 (Homo sapiens, UniProt O43364 129-215, R185K)
HOXA2 (Homo sapiens, UniProt O43364 129-215, R185K), sequence (O43364 129-215 R185K): as the sequence (O43364 129-215 R185T) above, with T57K counted along it

HOXA4 [12] = molecular target: HOXA4 (Homo sapiens, UniProt Q00056 201-287)
HOXA4 (Homo sapiens, UniProt Q00056 201-287), sequence (Q00056 201-287): as the sequence (Q00056 201-287 W262R) above, with R62W counted along it

VAX1 [13] = molecular target: VAX1 (Homo sapiens, UniProt Q5SQQ9 86-172)
VAX1 (Homo sapiens, UniProt Q5SQQ9 86-172), sequence (Q5SQQ9 86-172): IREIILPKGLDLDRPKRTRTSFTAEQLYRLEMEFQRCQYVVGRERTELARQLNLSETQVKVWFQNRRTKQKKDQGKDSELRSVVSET

VAX1 [14] = molecular target: VAX1 (Homo sapiens, UniProt Q5SQQ9 86-172, T142I)
VAX1 (Homo sapiens, UniProt Q5SQQ9 86-172, T142I), sequence (Q5SQQ9 86-172 T142I): as the sequence (Q5SQQ9 86-172) above, with T57I counted along it

HOXA2 [15] = molecular target: HOXA2 (Homo sapiens, UniProt O43364 129-215, Y150S)
HOXA2 (Homo sapiens, UniProt O43364 129-215, Y150S), sequence (O43364 129-215 Y150S): as the sequence (O43364 129-215 R185T) above, with Y22S, T57R counted along it

HOXA7 [16] = molecular target: HOXA7 (Homo sapiens, UniProt P31268 116-202, W177C)
HOXA7 (Homo sapiens, UniProt P31268 116-202, W177C), sequence (P31268 116-202 W177C): as the sequence (P31268 116-202) above, with W62C counted along it

HOXA4 [17] = molecular target: HOXA4 (Homo sapiens, UniProt Q00056 201-287, W262F)
HOXA4 (Homo sapiens, UniProt Q00056 201-287, W262F), sequence (Q00056 201-287 W262F): as the sequence (Q00056 201-287 W262R) above, with R62F counted along it

PRRX1 [18] = molecular target: PRRX1 (Homo sapiens, UniProt P54821 80-166)
PRRX1 (Homo sapiens, UniProt P54821 80-166), sequence (P54821 80-166): as the sequence (P54821 80-166 F113S) above, with S34F counted along it

HOXA2 [19] = molecular target: HOXA2 (Homo sapiens, UniProt O43364 129-215)
HOXA2 (Homo sapiens, UniProt O43364 129-215), sequence (O43364 129-215): as the sequence (O43364 129-215 R185T) above, with T57R counted along it

VAX1 [20] = molecular target: VAX1 (Homo sapiens, UniProt Q5SQQ9 86-172, K157R)
VAX1 (Homo sapiens, UniProt Q5SQQ9 86-172, K157R), sequence (Q5SQQ9 86-172 K157R): as the sequence (Q5SQQ9 86-172) above, with K72R counted along it

HOXB6 [21] = molecular target: HOXB6 (Homo sapiens, UniProt P17509 132-218)
HOXB6 (Homo sapiens, UniProt P17509 132-218), sequence (P17509 132-218): as the sequence (P17509 132-218 K202E) above, with E71K counted along it

HOXB9 = HOXB9 (Homo sapiens, UniProt P17482 171-250, T197M)
HOXB9, sequence (P17482 171-250 T197M): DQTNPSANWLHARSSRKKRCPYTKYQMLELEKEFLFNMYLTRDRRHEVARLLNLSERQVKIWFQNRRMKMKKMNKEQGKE

VENTX [22] = molecular target: T3, VENTX (Homo sapiens, UniProt O95231 78-163)
T3 sequence: T1 sequence with Q44R

MSX2 [23] = molecular target: MSX2 (Homo sapiens, UniProt P35548 130-214, R199I)
MSX2 (Homo sapiens, UniProt P35548 130-214, R199I), sequence (P35548 130-214 R199I): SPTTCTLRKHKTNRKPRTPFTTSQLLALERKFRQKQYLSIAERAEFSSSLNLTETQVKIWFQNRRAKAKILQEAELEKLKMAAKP

HOXC10 = HOXC10 (Homo sapiens, UniProt Q9NYD6 254-340, K271E)
HOXC10, sequence (Q9NYD6 254-340 K271E): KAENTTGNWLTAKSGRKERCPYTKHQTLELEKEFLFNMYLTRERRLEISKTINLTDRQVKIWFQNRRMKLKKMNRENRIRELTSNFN

MSX2 [24] = molecular target: MSX2 (Homo sapiens, UniProt P35548 130-214)
MSX2 (Homo sapiens, UniProt P35548 130-214), sequence (P35548 130-214): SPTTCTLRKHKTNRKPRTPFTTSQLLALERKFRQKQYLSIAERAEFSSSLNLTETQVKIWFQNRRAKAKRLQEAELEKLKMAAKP

MSX2 [25] = molecular target: MSX2 (Homo sapiens, UniProt P35548 130-214, F161Y)
MSX2 (Homo sapiens, UniProt P35548 130-214, F161Y), sequence (P35548 130-214 F161Y): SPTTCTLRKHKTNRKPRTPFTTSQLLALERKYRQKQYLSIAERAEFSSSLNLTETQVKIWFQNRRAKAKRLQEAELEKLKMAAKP

HOXB4 (Homo sapiens, UniProt P17483 148-234), sequence (P17483 148-234): as the sequence (P17483 148-234 V174I) above, with I27V counted along it

Q: Which results are given for AGTCATTA?
A: binding signal (HOXB4 [1]): 13.1 upbm affinity estimate (log intensity, higher = more binding, comparable within an allelic series); binding signal (VENTX [2]): 11.7 upbm affinity estimate (log intensity, higher = more binding, comparable within an allelic series); binding signal (HOXA4 [3]): 10.6 upbm affinity estimate (log intensity, higher = more binding, comparable within an allelic series); binding signal (HOXA7 [4]): 11.5 upbm affinity estimate (log intensity, higher = more binding, comparable within an allelic series); binding signal (PRRX1 [5]): 10.4 upbm affinity estimate (log intensity, higher = more binding, comparable within an allelic series); binding signal (VENTX [6]): 11.7 upbm affinity estimate (log intensity, higher = more binding, comparable within an allelic series); binding signal (HOXB6 [7]): 9.89 upbm affinity estimate (log intensity, higher = more binding, comparable within an allelic series); binding signal (HOXA2 [8]): 12.9 upbm affinity estimate (log intensity, higher = more binding, comparable within an allelic series); binding signal (HOXA4 [9]): 12.5 upbm affinity estimate (log intensity, higher = more binding, comparable within an allelic series); binding signal (HOXB4 [10]): 13.7 upbm affinity estimate (log intensity, higher = more binding, comparable within an allelic series); binding signal (HOXA2 [11]): 13.5 upbm affinity estimate (log intensity, higher = more binding, comparable within an allelic series); binding signal (HOXA4 [12]): 13.9 upbm affinity estimate (log intensity, higher = more binding, comparable within an allelic series); binding signal (VAX1 [13]): 13.1 upbm affinity estimate (log intensity, higher = more binding, comparable within an allelic series); binding signal (VAX1 [14]): 13 upbm affinity estimate (log intensity, higher = more binding, comparable within an allelic series); binding signal (HOXA2 [15]): 10.9 upbm affinity estimate (log intensity, higher = more binding, comparable within an allelic series); binding signal (HOXA7 [16]): 8.85 upbm affinity estimate (log intensity, higher = more binding, comparable within an allelic series); binding signal (HOXA4 [17]): 12 upbm affinity estimate (log intensity, higher = more binding, comparable within an allelic series); binding signal (PRRX1 [18]): 12.7 upbm affinity estimate (log intensity, higher = more binding, comparable within an allelic series); binding signal (HOXA2 [19]): 12.7 upbm affinity estimate (log intensity, higher = more binding, comparable within an allelic series); binding signal (VAX1 [20]): 12.9 upbm affinity estimate (log intensity, higher = more binding, comparable within an allelic series); binding signal (HOXB6 [21]): 11.7 upbm affinity estimate (log intensity, higher = more binding, comparable within an allelic series)

Q: What does the source list for GGTCATTA?
A: binding signal (HOXB4 [1]): 13.3 upbm affinity estimate (log intensity, higher = more binding, comparable within an allelic series); binding signal (VENTX [2]): 11.8 upbm affinity estimate (log intensity, higher = more binding, comparable within an allelic series); binding signal (HOXB9): 10 upbm affinity estimate (log intensity, higher = more binding, comparable within an allelic series); binding signal (HOXA4 [3]): 10.6 upbm affinity estimate (log intensity, higher = more binding, comparable within an allelic series); binding signal (VENTX [22]): 12.4 upbm affinity estimate (log intensity, higher = more binding, comparable within an allelic series); binding signal (HOXA7 [4]): 11.8 upbm affinity estimate (log intensity, higher = more binding, comparable within an allelic series); binding signal (VENTX [6]): 11.8 upbm affinity estimate (log intensity, higher = more binding, comparable within an allelic series); binding signal (HOXB6 [7]): 9.99 upbm affinity estimate (log intensity, higher = more binding, comparable within an allelic series); binding signal (HOXA2 [8]): 13 upbm affinity estimate (log intensity, higher = more binding, comparable within an allelic series); binding signal (HOXA4 [9]): 12.5 upbm affinity estimate (log intensity, higher = more binding, comparable within an allelic series); binding signal (HOXB4 [10]): 14 upbm affinity estimate (log intensity, higher = more binding, comparable within an allelic series); binding signal (MSX2 [23]): 11.6 upbm affinity estimate (log intensity, higher = more binding, comparable within an allelic series); binding signal (HOXA2 [11]): 13.7 upbm affinity estimate (log intensity, higher = more binding, comparable within an allelic series); binding signal (HOXA4 [12]): 13.9 upbm affinity estimate (log intensity, higher = more binding, comparable within an allelic series); binding signal (HOXC10): 12 upbm affinity estimate (log intensity, higher = more binding, comparable within an allelic series); binding signal (MSX2 [24]): 12.7 upbm affinity estimate (log intensity, higher = more binding, comparable within an allelic series); binding signal (VAX1 [13]): 13.6 upbm affinity estimate (log intensity, higher = more binding, comparable within an allelic series); binding signal (MSX2 [25]): 12.5 upbm affinity estimate (log intensity, higher = more binding, comparable within an allelic series); binding signal (VAX1 [14]): 13.5 upbm affinity estimate (log intensity, higher = more binding, comparable within an allelic series); binding signal (HOXA2 [15]): 10.9 upbm affinity estimate (log intensity, higher = more binding, comparable within an allelic series); binding signal (HOXA7 [16]): 8.85 upbm affinity estimate (log intensity, higher = more binding, comparable within an allelic series); binding signal (HOXA4 [17]): 11.9 upbm affinity estimate (log intensity, higher = more binding, comparable within an allelic series); binding signal (HOXA2 [19]): 12.8 upbm affinity estimate (log intensity, higher = more binding, comparable within an allelic series); binding signal (VAX1 [20]): 13.6 upbm affinity estimate (log intensity, higher = more binding, comparable within an allelic series); binding signal (HOXB6 [21]): 12.1 upbm affinity estimate (log intensity, higher = more binding, comparable within an allelic series)
